Compound activity as filed in PubChem.
An excerpt weighted towards active compounds, which were near 12% of everything screened.
Sm TGR inh: S. mansoni TGR enzyme inhibition; Q962Y6; AID 485364; purified TGR, DTNB reduction, TNB absorbance 405 nm; 3% of 360,000 active; Potency, µM (titrated, usually from 114 µM), for the others: at the highest dose activity change, negative = inhibition, hits mostly inhibitors; active = well fitted inhibition curve with a large enough effect; inconclusive = small, poorly fitted or top-dose-only effect; inactive = no such curve, though single readings can be large or run the other way; note: potency is the fitted concentration of half-maximal effect; % is set by controls: 0 for no effect and ±100 for the full control effect; nearly all actives have a fitted effect of over 60% in size
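Kinetic colorimetric format: TGR-catalysed, NADPH-driven DTNB reduction monitored via TNB absorbance. Enzyme dispensed at 20 nM; compound exposure 15 min at room temperature before reaction start.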
Shiga inhibitor: inhibitors of Shiga toxin in Vero cells. Vero cells, Shiga toxin protein synthesis inhibition reporter. inhibition, % at 38.7 µM. 9.2% of 290,000 active. AID 2315; in the data active = inhibition mostly above about 28%, no sharp cut-off; inactive = mostly below about 43%; note: 0% is about no effect
CHX counter: counter-screen hit for Shiga toxin inhibitors, cycloheximide | cell reporter, cycloheximide protein synthesis inhibition counterscreen | max response, % | 12% of 300,000 active | AID 2314; in the data active = max response mostly above about 13%, no sharp cut-off; inactive = mostly below about 14%; note: read at 38.3 µM for the half of the compounds with a filed dose; 0% is about no effect
FMDV inh: antivirals against foot and mouth disease virus | FMDV antiviral cell-based qHTS | Potency, µM (top dose mostly 57.9 µM), for inactives: at the highest dose activity change, negative = inhibition, actives largely listed as inhibitors | 1.2% of 410,000 active | AID 1159524; calls by dose curve; tested in HEK293T cells; note: read-out not given here; potency is the fitted concentration of half-maximal effect; % is set by controls: 0 for no effect and ±100 for the full control effect; nearly all actives have a fitted effect of over 45% in size
Active calls of the source: *; u = inconclusive; x = no result given.

SMILES | Sm TGR inh | Shiga inhibitor | CHX counter | FMDV inh
Cc1ccc2c(c1)-c1cc(C)nn1C(c1ccc3c(c1)OCO3)N2 (centres undefined) | 2.2% | 28.5 | 16.0* | 19.9%
O=C(Nc1nccs1)C1Cc2ccccc2CN1S(=O)(=O)c1ccc(F)cc1 (centres undefined) | -0.3% | 94.1* | 48.2* | -33.6%
O=C(CS(=O)c1ccc(C(F)(F)F)cc1[N+](=O)[O-])Oc1ccccc1 (centres undefined) | 35.5µM* | -2.6 | 24.7* | 28.2µM*
Oc1ccc(NCc2ccc(OCc3ccccc3)cc2)cc1 | 7.08µM* | 153.2* | 49.9* | 23.5%
O=[N+]([O-])c1c(Nc2ccc(O)cc2)cc(N2CCOCC2)c2nonc12 | -7.6% | 7.6 | 3.0 | 46.4%
CN(C)/C=N/c1sc2c(c1C#N)CCCC2 | -33.4% | 116.4* | 34.9* | 34.2%
COc1ccc(-c2cc3nc(C)cc(-c4ccc(OC)cc4)n3n2)cc1 | 0.3% | x | 4.2 | -2.8%
COc1ccc(NC(=O)c2cc3ccccc3cc2OC)cc1OC | -12.9% | 22.8 | 14.9* | 11.3%
CC(=O)c1cccc(Nc2c3c(nc4nc(-c5cccs5)nn24)CCCC3)c1 | u | x | x | -16.1%
COC(=O)c1cc(C)nc2c1C(=O)C(=O)C=C2N1CCOCC1 | u | -24.9 | -6.0 | 3.55µM*
CCOC(=O)c1cc(C)n(CCc2cnc[nH]2)c1C | -3.5% | 27.2 | 14.7* | 2.3%
Clc1ccc(OCCSc2ncccn2)c2ccccc12 | 10.8% | 90.9* | 38.6* | 1.1%
CC1=NNC(=O)C1CC(=O)N/N=C/C(C)=C/c1ccccc1 (centres undefined) | 2.6% | 11.7 | 2.5 | 16.8%
Nc1ccc2nc3c(=O)n(CCc4ccccc4)c(=O)[nH]c3nc2c1 | u | 18.6 | 1.0 | -20.8%
O=C(CCCn1c(=O)c2cccn2c2ccccc21)NCc1ccccc1Br | 0.2% | x | x | -20.5%
O=C(CN1CCCCCC1)Nc1ccc(Br)cc1 | -6.1% | 40.1 | 24.4* | 30.7%
COC(=O)c1ccc(N2CCN(c3ccccc3)CC2)nc1 | 7.8% | 45.1* | 24.9* | 26.2%
CCCCC(=O)NNC(=S)NC(=O)c1ccc([N+](=O)[O-])cc1 | u | -16.5 | -0.7 | -12.8%
Cc1sc2ncn(/N=C/c3ccco3)c(=O)c2c1C | 13.2% | 53.8* | 38.7* | 29.0%
Cc1cc(C)c(NC(=O)CSc2ncc(S(=O)(=O)c3ccc(C(C)(C)C)cc3)c(=O)[nH]2)c(C)c1 | 3.7% | x | x | -26.0%
COc1cccc(-c2csc(-c3c(N)c(C(=O)c4ccccc4)n4ccccc34)n2)c1 | 2.5% | x | x | -15.9%
CCOC(=O)c1sc(=NC(=O)c2ccc(S(=O)(=O)N(C)c3ccccc3)cc2)n(C)c1C | 0.0% | -21.5 | 12.6 | 0.0%
CC(=O)Nc1ccc(N2CCCC2)cc1 | 35.5µM* | -11.9 | -1.4 | -1.7%
O=C(c1ccccc1)c1ccc2nc(N3CCN(C(=O)c4ccco4)CC3)c3nncn3c2c1 | 44.7µM* | 77.8 | -2.6 | u
CCCCSc1nnc(-c2ccc(NC(C)=O)cc2)n1C | -14.7% | -8.9 | -5.9 | 7.2%
SMILES | Sm TGR inh | Shiga inhibitor | CHX counter | FMDV inh
CCc1cccc(NC(=S)N2CCC(c3ccccc3)C2)c1 (centres undefined) | 7.6% | 74.2* | 65.0* | 16.7%
COc1ccc(-c2nc3scc(CCNS(=O)(=O)c4ccc5c(c4)OCCO5)n3n2)cc1 | 1.9% | x | x | 5.9%
O=C(CNc1ccccc1Cl)N/N=C1\CCCc2ccccc21 | 11.4% | -12.6 | 2.5 | -13.2%
O=C(/C=C/c1ccco1)N1CCN(c2ccccc2)CC1 | 11.2µM* | 28.0 | 19.8 | 15.5%
O=C(C1CCCCC1)N1CCN(c2ccnc3cc(Cl)ccc23)CC1 | 3.7% | -9.5 | -10.0 | 28.2µM*
CCCC(=O)Nc1ccc2c(c1)nc1n2CCOC1 | -0.3% | 27.1 | -1.5 | 49.9%
Cc1ccc(C(=O)Nc2cc3ccccc3oc2=O)cc1 | 17.6% | 32.5 | 29.3* | 2µM*
Cc1ccc(S(=O)(=O)c2nc(-c3ccco3)oc2SCC(N)=O)cc1 | 39.8µM* | 11.0 | -2.6 | 12.7%
CCOC(=O)c1c(-c2ccc(C)s2)csc1NC(=O)c1ccco1 | 2.6% | 18.8 | 0.4 | x
CC(C)OC(=O)n1c(=S)oc2ccccc21 | 0.2% | 67.9* | 44.1* | x
Cn1cccc1-c1nc2ccc(NC(=O)c3cccs3)cc2[nH]1 | -23.9% | 61.7 | 26.1* | u
CC(=O)Nc1ccc(S(=O)(=O)c2ccnc3cc(Cl)ccc23)cc1 | x | x | x | 31.6µM*
COC(COC(N)=O)C1=C(N2CC2)C(=O)C(C)=C(N2CC2)C1=O (centres undefined) | x | x | x | -1.1%
CCOC(=O)c1c(C)sc(-c2c(-c3ccc4c(c3)OCCO4)[nH]c3c2c(=O)n(C)c(=O)n3C)c1O | -3.3% | x | x | 0.0%
Cc1csc(SCC(=O)Nc2nccs2)n1 | -2.5% | x | x | 6.2%
Nc1ncnc2c1ncn2[C@@H]1O[C@H](C(=O)NC2CC2)[C@@H](O)[C@H]1O | x | x | x | -14.9%
O=C(O)C(O)C(O)(Cc1ccc(O)cc1)C(=O)O (centres undefined) | x | x | x | -8.0%
Cc1ccc(-c2nnn(CCC(=O)N3CCCCC3C)n2)cc1 (centres undefined) | 5.9% | 72.5* | 17.4* | x
Cc1cccn2c(=O)c3cc(C(=O)NCc4ccccc4)c(=N)n(CCOCCO)c3nc12 | -0.6% | x | x | 47.2%
O=C(NCCCN1CCCCCC1)c1ccc2c(c1)sc1nc(-c3ccccc3)cn12 | 3.7% | x | x | 15.7%
CCC(C)c1ccccc1NC(=O)COC(=O)c1ccc2[nH]c3c(c2c1)CCCC3 (centres undefined) | 0.2% | 3.1 | -1.7 | 28.2µM*
Cc1ccc(OCC(=O)N/N=C\c2ccc(-c3cccc(C(=O)O)c3)o2)c(C)c1 | -27.1% | 177.3* | 74.1* | 15.9%
O=C(CN1C(=O)C2CCCCN2c2ccc(C(=O)N3CCCC3)cc21)NCc1cccc(Cl)c1 (centres undefined) | -6.5% | x | x | 28.9%
Cc1cc(C)cc(N2CC(c3nnc(NC(=O)c4ccco4)s3)CC2=O)c1 (centres undefined) | 1.9% | x | x | 1.0%
NCCCCCc1cnc[nH]1 | x | 16.0 | -1.7 | -17.2%
SMILES | Sm TGR inh | Shiga inhibitor | CHX counter | FMDV inh
CC(C)C(=O)N1CCC(n2nccc2NC(=O)CCOc2ccccc2)CC1 | -0.4% | 17.4 | 17.5* | 12.2%
COc1ccc(S(=O)(=O)NCc2cccn2Cc2cccc(C)c2)cc1OC | -0.6% | x | x | 65.0%
CC1CCC(C(C)C)C(OC(=O)COC(=O)c2ccc(=O)[nH]c2)C1 (centres undefined) | -9.9% | -5.5 | -2.2 | -28.3%
O=C(Nc1cccc(NC(=O)c2ccccc2Cl)c1)c1ccco1 | -3.8% | -11.7 | -1.0 | -0.5%
CCOC(=O)/C=C/C(=O)OCC(=O)Nc1ccc(C)cc1 | 12.6µM* | 15.0 | 16.4 | -15.7%
Cc1cc(C)n(C(C)CC(=O)Nc2ccc(C)c(N(C)C)c2)n1 (centres undefined) | -1.1% | x | x | -17.3%
